The values below come from ChEMBL document CHEMBL4888484, “Replenishing the malaria drug discovery pipeline: Screening and hit evaluation of the MMV Hit Generation Library 1 (HGL1) against asexual blood stage Plasmodium falciparum ,using a nano luciferase reporter read-out” (2022).

Hit rate of the full screen: of about 150,000 compounds, about 540 (0.36%) showed an effect of 50% or more. Many of the other results were omitted from the sample, so strong results are more common in it than they were.

This assay concerns Plasmodium falciparum. In words: Primary screen in NF54 nanoGlo assay, in single point, at 2uM, 72h; a lower Z score goes with more inhibition. The format is functional, Erythrocyte. To be noted: timepoint 72 hour.
In general, % Inhibition refers to the drop in the measured response relative to a control, in per cent. Turning to `NC(=O)NCCC[C@@H]1NC(=O)[C@H](Cc2ccccc2)NC1=O`, the “% Inhibition” value is recorded as -12% and the Z score is 1.78.
For `CN(Cc1ccsc1)C(=O)c1cccs1` the same measures were -2% and 0.22.
For `CC(CCO)C1(CNC(=O)NCC2CCCO2)CCC1` (centres undefined) the same measures were -7% and 1.25.
For `Cc1nn(C)cc1-c1nn(-c2nc(C3CC3)cc(C(F)(F)F)n2)c(-c2cn(C)nc2C)c1C` the same measures were 46% and 0.79.
For the compound `Cc1cc(C(=O)N2CCc3cc4ccc3[C@@H]2c2cccc(c2)OCCCNC(=O)c2cc(ccc2O)O4)n(C)n1`, the “% Inhibition” value is -11% and the Z score came to 1.41.
For `O=C(NCCN1C(=O)COC1=O)c1cccs1` the same measures were 12% and -2.12.
For `CN1CCC(N2CCN(Cc3ccc4cc(O)ccc4c3)CC2)CC1` the same measures were 90% and -8.27.
For the compound `FC(F)(F)c1cccc(Nc2c3ccccc3nc3ccccc23)c1`, the “% Inhibition” value was 10% and the Z score amounted to -0.85.
For `COc1cc(-c2n[nH]cc2CN(C[C@H]2CCC(=O)N2)C(C)C)cc(OC)c1OC` the same measures were -18% and 1.93.
Taken in the same sequence, the figures for `CCC1=Nc2ccccc2N=C(NC(=O)CN2CCN(C)CC2)[C@H]1c1ccccc1` were -6% and 0.93.
Taken in the same sequence, the figures for `O=C(CCc1cccc(Cl)c1)N1CC[C@H](N2CCc3ccccc3C2)C1` were -5% and 0.72.
Turning to `Cc1n[nH]c(C)c1S(=O)(=O)Nc1cccc2cccnc12`, the “% Inhibition” value is -2% and the Z score was 0.25.
Taken in the same sequence, the figures for `Cc1ccccc1Cn1cnc2c1c(=O)n(C1CCCCC1)c(=O)n2-c1ccccc1Cl` were 70% and -7.57.
Taken in the same sequence, the figures for `COc1ccccc1Nc1c2c(nc3ccc(NC(=O)c4ccc5c(c4)OCO5)cc13)CCCC2` were 2% and -0.26.
Turning to `COc1ccnc(C(=O)N(Cc2cnn(C)c2)C(C)C)c1`, the “% Inhibition” value is listed as -10% and the Z score is on record as 1.37.
For `COc1ccc2c(O)c(C(=O)NCCN(C)C)cnc2c1` the same measures were -7% and 0.96.
Take `Cc1nnc(CN(C)Cc2ccc3ccccc3n2)o1`: the “% Inhibition” value is given as -21% and the Z score is 2.06.
